Test results published in PubChem BioAssay (NCI).
This is part of a sample that, as a whole, favours compounds with a hit. Of some 83,000 tested, about 20% had one in any assay.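 Results are percent growth after 48 hours of single-concentration exposure. 100 means growth as in untreated cells, lower positive values show inhibition; negative values down to -100 show cell death.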 Calls of active or inactive are those of the source. The calls were made as follows: active = growth percent below 10; inactive = the rest.

Columns and labels:
Assay in all cases: NCI-60 one-dose screen, 48 h (100 = growth as untreated, 0 = no growth, -100 = all killed)
BT-549 breast = conditions: 10 µM unless noted
MDA-MB-435 melanoma = conditions: 10 µM unless noted
SW-620 colon = conditions: 10 µM unless noted
MCF7 breast = conditions: 10 µM
HCT-116 colon = conditions: 10 µM unless noted
HCC-2998 colon = conditions: 10 µM unless noted
KM12 colon = conditions: 10 µM unless noted

Measured: growth

COc1ccc(-c2nc(-c3ccccc3)c(-c3ccccc3)[nH]2)cc1OC1CCCCC1
inactive: BT-549 breast 118% | MDA-MB-435 melanoma 84.8% | SW-620 colon 88.8% | MCF7 breast 73.6% | HCT-116 colon 88.4% | HCC-2998 colon 90.8% | KM12 colon 89.3%

COC(=O)[C@@H]1CCCN1C(=O)[C@H]1CCCN1C(=O)[C@@H](Cc1c[nH]c2ccccc12)NC(=S)Nc1cc(C(F)(F)F)cc(C(F)(F)F)c1
inactive: BT-549 breast 78.9% | MDA-MB-435 melanoma 31.9% | SW-620 colon 63.1% | MCF7 breast 25.3% | HCT-116 colon 36.9% | HCC-2998 colon 20.8% | KM12 colon 40.1%

CCOc1ccc(Nc2ccnc3cc(Cl)ccc23)cc1
inactive: BT-549 breast 14.4% | SW-620 colon 14.5% | HCC-2998 colon 12.2%
active: MDA-MB-435 melanoma -7.51% | MCF7 breast 4.41% | HCT-116 colon 9.4% | KM12 colon 6.96%

CCCCN1CCN(c2ccc3nc(-c4ccc5nc(-c6ccc(C(F)(F)F)cc6)[nH]c5c4)[nH]c3c2)CC1
active: BT-549 breast -53.2% | MDA-MB-435 melanoma -85.3% | SW-620 colon -76.9% | MCF7 breast -74.3% | HCT-116 colon -70.7% | HCC-2998 colon -84% | KM12 colon -88.3%

CC(C)[C@H](NC(=O)Cn1cc(C(=O)O)nn1)C(=O)O
inactive: BT-549 breast 104% | MDA-MB-435 melanoma 98.8% | SW-620 colon 108% | MCF7 breast 97.1% | HCT-116 colon 102% | HCC-2998 colon 107% | KM12 colon 103%

COc1ccc(CCN2C(=O)CCSC2=S)cc1OC
inactive: BT-549 breast 114% | MDA-MB-435 melanoma 96.2% | SW-620 colon 87.6% | MCF7 breast 28% | HCT-116 colon 103% | HCC-2998 colon 102%
active: KM12 colon 5.07%

Nc1ncnc(N)c1NC(=O)c1ccc(OCc2ccccc2)cc1
inactive: BT-549 breast 107% | MDA-MB-435 melanoma 109% | SW-620 colon 98.1% | MCF7 breast 103% | HCT-116 colon 111% | HCC-2998 colon 115% | KM12 colon 104%

COC(=O)C1=C(C)NC(C)=C(C(=O)OC)C(N2C(=O)CCC2=O)C1 (stereo not given)
inactive: BT-549 breast 79.4% | MDA-MB-435 melanoma 81.7% | SW-620 colon 44.7% | MCF7 breast 69.6% | HCT-116 colon 57.5% | HCC-2998 colon 105% | KM12 colon 94.7%

CN1CCN(Cc2ccc(NC(=O)c3cncc(C#Cc4nc(N)nc5[nH]ncc45)c3)cc2C(F)(F)F)CC1
inactive: BT-549 breast 82.9% | MDA-MB-435 melanoma 81.5% | SW-620 colon 28% | MCF7 breast 69.1% | HCT-116 colon 49.1% | HCC-2998 colon 133% | KM12 colon 81.9%

O=C1Nc2ccccc2/C1=C/c1ccc[nH]1
inactive: BT-549 breast 57.8% | MDA-MB-435 melanoma 101% | SW-620 colon 89.3% | MCF7 breast 12.8% | HCT-116 colon 96% | HCC-2998 colon 54.7% | KM12 colon 10.4%

O=C(NCc1ccco1)C1CN(c2ccc(Cl)cc2)N(c2ccc(Cl)cc2)C1=O (stereo not given)
active: MDA-MB-435 melanoma -32.5%
inactive: BT-549 breast 51.9% | SW-620 colon 28.6% | MCF7 breast 14.2% | HCT-116 colon 21.9% | HCC-2998 colon 76.1% | KM12 colon 22.3%

O=C1/C(=C/c2ccc(O)cc2)COc2ccc(O)cc21
inactive: BT-549 breast 106% | MDA-MB-435 melanoma 94.8% | SW-620 colon 87.2% | MCF7 breast 51.6% | HCT-116 colon 86.1% | HCC-2998 colon 108% | KM12 colon 64.7%

COc1cc2nc(-c3cnc(N(C)C)nc3)nc(NC3CCN(Cc4ccccc4)CC3)c2cc1OC
active: BT-549 breast -1.66% | MDA-MB-435 melanoma -83.6% | SW-620 colon -56.3% | MCF7 breast -65.5% | HCT-116 colon -80.6% | HCC-2998 colon -92.7% | KM12 colon -60.9%

CCOC(=O)c1c(C=O)nc2ccccc2c1/C=C/c1ccc(Cl)cc1
inactive: BT-549 breast 99.6% | MDA-MB-435 melanoma 101% | SW-620 colon 103% | MCF7 breast 78% | HCT-116 colon 82.4% | HCC-2998 colon 110% | KM12 colon 96.1%

Cc1c(-c2csc(-n3nc(C(F)(F)F)cc3C(F)(F)F)n2)no[n+]1[O-]
inactive: BT-549 breast 102% | MDA-MB-435 melanoma 99.2% | SW-620 colon 104% | MCF7 breast 85.1% | HCT-116 colon 93.1% | HCC-2998 colon 112% | KM12 colon 104%

COC(=O)/C(CCC=C(C)C)=C1\[C@@H](OC(C)=O)C[C@@]2(C)[C@H]1CC(=O)[C@H]1[C@@]3(C)CC[C@H](NCc4ccccc4)[C@@H](C)[C@@H]3CC[C@@]12C
inactive: BT-549 breast 89.7% | MDA-MB-435 melanoma 91.2% | SW-620 colon 81.5% | MCF7 breast 82.2% | HCT-116 colon 73% | HCC-2998 colon 66.6% | KM12 colon 101%

OC(CNC1CCCCC1)Cn1c2ccc(I)cc2c2cc(I)ccc21 (stereo not given)
inactive: BT-549 breast 85.9% | MDA-MB-435 melanoma 66.9% | SW-620 colon 79.5% | MCF7 breast 69.9% | HCT-116 colon 65.2% | HCC-2998 colon 94.3% | KM12 colon 74.5%

Cc1c(C(=O)OCCO)cc(-c2ccc(Cl)cc2)n1-c1ccc(Cl)cc1Cl
active: MDA-MB-435 melanoma 4.72%
inactive: BT-549 breast 92.8% | SW-620 colon 67.3% | MCF7 breast 44.3% | HCT-116 colon 60.3% | HCC-2998 colon 100% | KM12 colon 52.4%

CCn1c(-c2nonc2Nc2ccc(OC)cc2)nc2ccccc21
inactive: BT-549 breast 103% | MDA-MB-435 melanoma 96.8% | SW-620 colon 104% | MCF7 breast 110% | HCT-116 colon 97.4% | HCC-2998 colon 111% | KM12 colon 106%

COc1cc(/C=C2\CN(C)C/C(=C\c3cc(CN4CCOCC4)c(O)c(OC)c3)C2=O)cc(CN2CCOCC2)c1O
inactive: BT-549 breast 94% | MDA-MB-435 melanoma 29.2% | SW-620 colon 48% | MCF7 breast 19.5% | HCT-116 colon 21.1% | HCC-2998 colon 91% | KM12 colon 37.4%

CC1=CCC(OC(=O)C(C)(C)CCC(O)(C(=O)OC2(C(C)C)CCC3(C)OC3C2)C(C)C)(C(C)C)CC1 (stereo not given)
active: BT-549 breast -88.6% | MDA-MB-435 melanoma -98% | SW-620 colon -62.1% | MCF7 breast -61.1% | HCT-116 colon -41.2% | HCC-2998 colon -72.8% | KM12 colon -79%

Cc1ccc2cccc(Oc3ccc(Nc4ncnc5onc(-c6ccccc6)c45)cc3)c2n1
inactive: BT-549 breast 93.3% | MDA-MB-435 melanoma 79.9% | SW-620 colon 87% | MCF7 breast 79.5% | HCT-116 colon 58.5% | HCC-2998 colon 100% | KM12 colon 63.8%

COC(=O)/C(=C\c1c(-c2ccccc2)[nH]c2ccccc12)S(C)(=O)=O
active: MDA-MB-435 melanoma 4.05% | KM12 colon 4.53%
inactive: BT-549 breast 45.7% | SW-620 colon 20.4% | MCF7 breast 15.6% | HCT-116 colon 17.4% | HCC-2998 colon 44.7%

O=C(NC1C(O)OC(CO)C(O)C1O)NS(=O)(=O)c1ccc(Cl)cc1 (stereo not given)
inactive: BT-549 breast 108% | MDA-MB-435 melanoma 100% | SW-620 colon 100% | MCF7 breast 98.2% | HCT-116 colon 96.9% | HCC-2998 colon 115% | KM12 colon 104%

COc1ccc(/C=c2\sc3n(c2=O)NC2C(N=3)N(C)C(=O)N2C)cc1 (stereo not given)
inactive: BT-549 breast 111% | MDA-MB-435 melanoma 89.6% | SW-620 colon 105% | MCF7 breast 94.5% | HCT-116 colon 100% | HCC-2998 colon 108% | KM12 colon 95.2%

CCC1=C[C@@H]2CN(C1)Cc1c([nH]c3ccccc13)[C@@](C(=O)OC)(c1cc3c(cc1OC)N(C)[C@H]1[C@@](O)(C(=O)OC)[C@H](OC(C)=O)[C@]4(CC)[C@@H]5C[C@@H]5CN5CC[C@]31[C@@H]54)C2
inactive: BT-549 breast 12.8% | SW-620 colon 26.1%
active: MDA-MB-435 melanoma -57.7% | MCF7 breast 3.46% | HCT-116 colon 6.72% | HCC-2998 colon -13.1% | KM12 colon 5.74%

Nc1ccn(C2O[C@H](CO)[C@@H](O)[C@H]2O)c(=O)n1 (stereo not given in full)
inactive: BT-549 breast 111% | MDA-MB-435 melanoma 88.8% | SW-620 colon 72.7% | MCF7 breast 63.1% | HCT-116 colon 64.4% | HCC-2998 colon 99% | KM12 colon 72.1%

COc1cc(C=C2C(=O)N(C)C(=O)N(C)C2=O)cc(CN2CCCCC2)c1O
inactive: BT-549 breast 101% | MDA-MB-435 melanoma 103% | SW-620 colon 104% | MCF7 breast 92.5% | HCT-116 colon 100% | HCC-2998 colon 103% | KM12 colon 103%

COc1cc(-c2c3c(cn2S(=O)(=O)c2ccccc2)-c2nc(N)sc2CC3)cc(OC)c1OC
inactive: BT-549 breast 48.5% | SW-620 colon 25.6% | MCF7 breast 18.5% | HCT-116 colon 24% | HCC-2998 colon 45.5% | KM12 colon 28.5%
active: MDA-MB-435 melanoma -32.1%

COc1cccc(-c2nn(C)c3sc(C(=O)NCCN4CCN(c5ccccc5F)CC4)cc23)c1
inactive: BT-549 breast 90.8% | SW-620 colon 74.6% | MCF7 breast 15.1% | HCT-116 colon 33.5% | KM12 colon 54.2%
active: MDA-MB-435 melanoma -55.7% | HCC-2998 colon -41.1%

CC1=C(C(=O)OCC2CCN(C(=O)OC(C)(C)C)CC2)[C@@H](c2cccc(C#N)c2)C2=C(CC(C)(C)CC2=O)N1
inactive: BT-549 breast 50.3% | MDA-MB-435 melanoma 41.4% | SW-620 colon 29.6% | MCF7 breast 30.5% | HCT-116 colon 17.1% | HCC-2998 colon 75.6% | KM12 colon 36%

S=C1CCCC(=S)N1
inactive: BT-549 breast 102% | MDA-MB-435 melanoma 106% | SW-620 colon 105% | MCF7 breast 105% | HCT-116 colon 102% | HCC-2998 colon 111% | KM12 colon 105%

COc1ccccc1C(=O)O/N=C(\N)Cc1cccc2ccccc12
inactive: BT-549 breast 99.4% | MDA-MB-435 melanoma 105% | SW-620 colon 97.3% | MCF7 breast 78.9% | HCT-116 colon 81.5% | HCC-2998 colon 89.4% | KM12 colon 87.9%

O=c1c(-c2nc3ccccc3[nH]2)cc2ccccc2n1Cc1cn(Cc2ccccc2Cl)nn1
inactive: BT-549 breast 13.3% | MDA-MB-435 melanoma 15.1% | SW-620 colon 37.5% | MCF7 breast 26.2% | HCT-116 colon 18.2% | HCC-2998 colon 78.3% | KM12 colon 45.5%

COc1cc(C#N)cc2[nH]c(=O)oc12
inactive: BT-549 breast 97% | MDA-MB-435 melanoma 97.9% | SW-620 colon 101% | MCF7 breast 101% | HCT-116 colon 102% | HCC-2998 colon 105% | KM12 colon 101%
